12 compounds from PubChem BioAssay (NCATS) can be followed below.

Structures are written as SMILES. Results filed as inconclusive are left out. A number with no mark means an inactive call. Calls follow the shape of the dose curve; as a rule, active = well fitted cell-killing curve with a large enough effect; inconclusive = small, poorly fitted or top-dose-only effect; inactive = flat fitted curve, though single readings scatter.
% is scaled to controls: 0 for no effect and ±100 for the full control effect.

A short description of the assay: NCATS anti-infectives library activity on HEK293 viability as a counter-qHTS vs the C. elegans viability qHTS (AID 1745854). Conditions: HEK293 viability counter-screen; series mostly up to 41.8 µM; activity change, negative = cytotoxicity: at the top concentration. From the text: Assay Development and Screening Technology Laboratory (ADST)
National Center for Advancing Translational Sciences (NCATS), Rockville, MD
National Institute of Health (NIH), Bethesda, Maryland
Caenorhabditis elegans has helped elucidate the evolutionarily conserved genetics underlying pathways and cellular processes implicated in human disease and may be ideally positioned to reveal novel pharmacological properties of exiting drugs. The organism's short life cycle and microscopic size is applicable to the technical requirements of high-throughput screening. Here a quantitative high-throughput screening (qHTS)-based forward chemical biology platform has been developed using C. elegans. 384-well microtiter plate laser scanning cytometry was used in the rapid detection and quantification of the fluorescent protein-encoded phenotype to score worm viability. In a proof-of-concept study, the pharmacological qHTS profile obtained from a library of 643 anti-infective compounds.
1. Inglese, J., Auld, D. S., Jadhav, A., Johnson, R. L., Simeonov, A., Yasgar, A., Zheng, W., and Austin, C. P. (2006) Quantitative high-throughput screening: A titration-based approach that efficiently identifies biological activities in large chemical libraries, P Natl Acad Sci USA 103, 11473-11478.
2. Auld, D. S., Johnson, R. L., Zhang, Y. Q., Veith, H., Jadhav, A., Yasgar, A., Simeonov, A., Zheng, W., Martinez, E. D., Westwick, J. K., Austin, C. P., and Inglese, J. (2006) Fluorescent protein-based cellular assays analyzed by laser-scanning microplate cytometry in 1536-well plate format, Method Enzymol 414, 566-589.
3. Zuck, P., Lao, Z., Skwish, S., Glickman, J. F., Yang, K., Burbaum, J., and Inglese, J. (1999) Ligand-receptor binding measured by laser-scanning imaging, Proc Natl Acad Sci U S A 96, 11122-11127.
PROTOCOL TABLE (as described by Inglese J, Shamu CE and Guy RK. 2007)
SEQUENCE No. (e.g., 1, 2, 3, etc.); […] (e.g., C. elegans, Compounds, Incubation, Read, etc.); VALUE and DESCRIPTION.
1. Compounds. Library compounds and digitonin control added at 25 nL per well to 7 assay ready 1536-well Greiner white/solid bottom high base, TC plates and two DMSO control plates, transferred by Echo acoustic dispenser.
2. Cells. Seed 1500 HEK293 per well in 6 uL into assay ready Greiner 1536-well plates.
3. Incubation. Incubate plated cells with compounds at 37C in 5% CO2, 95% RH for 24 hr.
4. Reagent. Add 4 uL of CellTiter-Glo reagent from Promega per well of Greiner 1536-well plates with BioRAPTR FRD.
5. Incubation. Incubate treated cells at room temperature for 10 min., protect from light.
6. Detector. CellTiter-Glo luminescence measured using CCD-based camera (Viewlux) with settings as follows: Exposure, 1 sec; Gain, High; Speed, Slow; Binning, 2X.
NOTES (numbers refer to Sequence numbers above; values are from representative experiments)
1. NIH Anti-Infectives library pre-dispensed into 7 assay ready 1536-well Greiner white/solid bottom high base, TC plates with Echo 555 acoustic dispenser. Most compounds dispensed at 10 mM high concentration and plated in 7-pt 1:5 inter-plate titration at 25 nl / well for a final assay concentration range of 41.7 uM - 2.7 nM. Two 1536-well Greiner assay plates of DMSO plated as screening controls to be read at the beginning and the end of the screen. Controls included DMSO vehicle control added at 25 nl/well to each well of column 1 and […] (83.3 uM final assay concentration), and Digitonin titrated 1:2 at 25 nl/ well to column 4 in duplicate for a final assay concentration range of 83.3 uM - 2.5 nM.
2. HEK293 cells grown for 48 hr in one T175 culture flask in DMEM high glucose media supplemented with 10% FBS and 1% Pen/Strep antibiotic. Cells trypsinized and diluted in 10 ml supplemented media, strained through 40 µm cell strainer, and diluted to a total volume of 40 ml with supplemented media. […]
In general terms: qHTS replaces the single test concentration by a dilution series.
On to `O=C(O)c1cc(C(F)(F)F)ccc1N1CC[C@H](OCc2ccccn2)C1`, for which the “activity change, negative = cytotoxicity” value was -7.51%. For `COc1cnc(-n2cnc(C)n2)c2[nH]cc(C(=O)C(=O)N3CCN(C(=O)c4ccccc4)CC3)c12` the value was 4.76%; for `CCCCOc1nc(N)c2c(n1)N(Cc1cccc(CN3CCCC3)c1)CC(=O)N2`, -13.5%.

In the case of `CCc1nn(CCO)c(CC)c1Oc1cc(C#N)cc(C#N)c1`, the “activity change, negative = cytotoxicity” value is -16.9%. The result for `OCC1=C[C@@H](O)[C@@H]2C=CO[C@@H](O[C@@H]3O[C@H](CO)[C@@H](O)[C@H](O)[C@H]3O)[C@H]12` reads 0.542% [at 29.2 µM]; that for `COc1cccc2c1c(O)c(C(=O)N(C)c1ccc(C(F)(F)F)cc1)c(=O)n2C`, 9.01%; that for `Cc1cc(OCCN2CCOCC2)nn1-c1ccc2ccccc2c1`, -1.49%. Consider `NCCCCN(Cc1nc2ccccc2[nH]1)[C@H]1CCCc2cccnc21`, for which the “activity change, negative = cytotoxicity” value is -17.3%.

Take `Fc1ccccc1-c1nc2ccn(Cc3ccc(-c4ccc(C(F)(F)F)cc4C(F)(F)F)nn3)cc-2n1`: the “activity change, negative = cytotoxicity” value was -21%. For `CCCC(C(=O)O)c1c(C)nc2ccc(Cl)cc2c1-c1ccccc1` (configuration not stated) the value was -7.61%; for `COC(=O)C1=CO[C@@H](O[C@@H]2O[C@H](CO)[C@@H](O)[C@H](O)[C@H]2O)[C@@H]2C(CO)=CC[C@H]12`, 6.21%; for `Cc1noc2c1-c1ccccc1C(c1ccc(Cl)cc1)=N[C@H]2CC(N)=O`, -11%.
